Measurements as given in PubChem BioAssay (NCI).
Compounds without any hit were thinned out: in the full panel of roughly 79,000, 15% have a hit. The source made the active and inactive calls. No stated cut-off is given here; in the data, active means growth inhibition above about 70%; inactive means the rest.

Experiments:
[1] = NCI Yeast Anticancer Drug Screen. Data for the rad52 strain (AID 147);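 further: 0% = growth of vehicle-treated control cultures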; conditions: S. cerevisiae rad52 mutant growth inhibition, stronger effect = higher value
Outline: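 Here a repair-compromised yeast strain receives each compound; its growth is then quantified and normalised to vehicle-only controls.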

[2] = NCI Yeast Anticancer Drug Screen. Data for the wt1 strain (AID 149);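 further: 0% = growth of vehicle-treated wt1 cultures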; conditions: S. cerevisiae wt1 strain (SPY 50644) growth inhibition, stronger effect = higher value
Outline: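 Vehicle-normalised growth inhibition; strain wt1; compound exposure.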

[3] = NCI Yeast Anticancer Drug Screen. Data for the rad50EPP+ strain (AID 151);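 further: 0% = growth of vehicle-treated control cultures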; conditions: S. cerevisiae rad50 mutant strain, stronger effect = higher value
Outline: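 Read-out is yeast growth inhibition relative to vehicle; cells used were the rad50EPP+ strain.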

[4] = NCI Yeast Anticancer Drug Screen. Data for the mgt1 strain (AID 153); conditions: S. cerevisiae mgt1 mutant growth inhibition, stronger effect = higher value
Outline: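 Measured: inhibition of mgt1 yeast growth by compound, normalized to vehicle-treated cultures.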

[5] = NCI Yeast Anticancer Drug Screen. Data for the rad50 strain (AID 155);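 further: 0% = growth of vehicle-only cultures of the same strain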; conditions: S. cerevisiae rad50 strain growth inhibition, stronger effect = higher value
Outline: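 A DNA repair-deficient yeast mutant serves as the test organism; compound-induced growth inhibition is calculated against vehicle-treated cells.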

[6] = NCI Yeast Anticancer Drug Screen. Data for the mec2-1 strain (AID 157); conditions: S. cerevisiae mec2-1 strain, stronger effect = higher value
Outline: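 Using mec2-1 yeast: add compound, measure growth, express inhibition versus vehicle-treated cultures.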

[7] = NCI Yeast Anticancer Drug Screen. Data for the rad14 strain (AID 159);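 further: 0% = growth of vehicle-treated control cultures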; conditions: S. cerevisiae rad14 strain growth inhibition, stronger effect = higher value
Outline: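 Vehicle-treated cultures served as the baseline for growth inhibition of a DNA repair-mutant yeast strain exposed to each compound.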

[8] = NCI Yeast Anticancer Drug Screen. Data for the sgs1 mgt1 strain (AID 161);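 further: 0% = growth of cultures given vehicle only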; conditions: S. cerevisiae sgs1 mgt1 strain, stronger effect = higher value
Outline: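 Growth of a repair-deficient yeast mutant was monitored after compound treatment and expressed as inhibition relative to vehicle-treated cultures.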

[9] = NCI Yeast Anticancer Drug Screen. Data for the CLN2oe strain (AID 163);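 further: 0% = growth of vehicle-only control cultures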; conditions: S. cerevisiae CLN2oe strain, stronger effect = higher value
Outline: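 Whole-cell yeast growth assay. A strain engineered for altered cell-cycle control received compound, and inhibition relative to vehicle-treated cultures was recorded.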

[10] = NCI Yeast Anticancer Drug Screen. Data for the bub3 strain (AID 167); conditions: S. cerevisiae bub3 mutant strain, stronger effect = higher value
Outline: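 Inhibition values come from growth of compound-treated mutant yeast normalised to vehicle-treated controls.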

[11] = NCI Yeast Anticancer Drug Screen. Data for the wt2 strain (AID 169);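 further: 0% = growth of vehicle-treated yeast cultures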; conditions: S. cerevisiae wt2 strain growth inhibition, stronger effect = higher value
Outline: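 Treated yeast vs. vehicle-treated yeast: growth inhibition determined.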

[12] = NCI Yeast Anticancer Drug Screen. Data for the mlh1 strain (AID 171);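 further: 0% = growth of vehicle-treated control cultures of the same strain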; conditions: S. cerevisiae mlh1 strain growth inhibition, stronger effect = higher value
Outline: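 A yeast strain with a defined genetic lesion serves as the test organism. Cultures receive compound or vehicle, and growth is measured.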

[13] = NCI Yeast Anticancer Drug Screen. Data for the sgs1 strain (AID 173);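 further: 0% = growth of vehicle-only control cultures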; conditions: S. cerevisiae sgs1 mutant, stronger effect = higher value
Outline: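 A genetically defined yeast mutant is incubated with the test compound, and its growth is compared to that of the same strain given vehicle.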

[14] = NCI Yeast Anticancer Drug Screen. Data for the mlh1 rad18 strain (AID 175); conditions: S. cerevisiae mlh1 rad18 strain growth inhibition, stronger effect = higher value
Outline: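 Steps: expose repair-defective yeast to compound; measure growth; express inhibition against vehicle-treated controls.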

[15] = NCI Yeast Anticancer Drug Screen. Data for the rad18 strain (AID 177); conditions: S. cerevisiae rad18 mutant growth inhibition, stronger effect = higher value
Outline: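 Measured value is growth inhibition of a yeast strain bearing a DNA repair alteration, referenced to vehicle-treated cells.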

[16] = at 5.0 µM (retest, dose inferred, filed as 0.5)
[17] = at 50.0 µM (retest, dose inferred, filed as 5.0)

Measured: growth inhibition

c1ccc2cc3n[se]nc3cc2c1
inactive: [1]; at 1.2 µM 2% | [1]; at 3.7 µM 5% | [1]; at 11.0 µM 17% | [1]; at 33.0 µM 47% | [2]; at 1.2 µM 5% | [2]; at 3.7 µM 2% | [2]; at 11.0 µM 6% | [2]; at 33.0 µM 13% | [3]; at 1.2 µM 2% | [3]; at 3.7 µM 13% | [3]; at 11.0 µM 33% | [3]; at 33.0 µM 64% | [4]; at 1.2 µM 6% | [4]; at 3.7 µM 7% | [4]; at 11.0 µM 5% | [4]; at 33.0 µM 27% | [5]; at 1.2 µM 3% | [5]; at 3.7 µM 5% | [5]; [16] -14% | [5]; at 11.0 µM 19% | [5]; [17] 55% | [6]; at 1.2 µM 1% | [6]; at 3.7 µM 2% | [6]; [16] -14% | [6]; at 11.0 µM 8% | [6]; at 33.0 µM 16% | [6]; [17] 3% | [6]; at 50.0 µM 39.4% | [7]; at 1.2 µM 3% | [7]; at 3.7 µM 4% | [7]; at 11.0 µM 5% | [7]; at 33.0 µM 18% | [8]; [16] -15% | [8]; [17] 44% | [8]; at 50.0 µM 45.2% | [9]; at 1.2 µM -5% | [9]; at 3.7 µM 0% | [9]; at 11.0 µM 15% | [9]; at 33.0 µM 14% | [10]; at 1.2 µM -1% | [10]; at 3.7 µM 1% | [10]; [16] 13% | [10]; at 11.0 µM 4% | [10]; at 33.0 µM 28% | [10]; [17] 25% | [10]; at 50.0 µM 56.8% | [11]; at 1.2 µM 0% | [11]; at 3.7 µM 1% | [11]; at 11.0 µM 8% | [11]; at 33.0 µM 26% | [12]; at 1.2 µM 2% | [12]; at 3.7 µM 4% | [12]; at 11.0 µM 11% | [12]; at 33.0 µM 34% | [13]; at 1.2 µM 2% | [13]; at 3.7 µM 4% | [13]; at 11.0 µM 12% | [13]; at 33.0 µM 33% | [14]; [16] -11% | [14]; [17] 24% | [15]; at 1.2 µM 4% | [15]; at 3.7 µM 13% | [15]; at 11.0 µM 4% | [15]; at 33.0 µM 68%
active: [1]; at 100.0 µM 96% | [2]; at 100.0 µM 72% | [3]; at 100.0 µM 86% | [4]; at 100.0 µM 94% | [5]; at 33.0 µM 79% | [5]; at 50.0 µM 97.5% | [5]; at 100.0 µM 96% | [6]; at 100.0 µM 93% | [7]; at 100.0 µM 98% | [9]; at 100.0 µM 78% | [10]; at 100.0 µM 96% | [11]; at 100.0 µM 95% | [12]; at 100.0 µM 97% | [13]; at 100.0 µM 91% | [14]; at 50.0 µM 76.2% | [15]; at 100.0 µM 96%

CC1(Cl)CC(C)(/C=C/Cl)C(Cl)CC1Cl (stereo not given)
inactive: [1]; at 1.2 µM 6% | [1]; at 3.7 µM 8% | [1]; at 11.0 µM 13% | [1]; at 33.0 µM 22% | [1]; at 100.0 µM 43% | [2]; at 1.2 µM 3% | [2]; at 3.7 µM 3% | [2]; at 11.0 µM 3% | [2]; at 33.0 µM 10% | [2]; at 100.0 µM 35% | [3]; at 1.2 µM 2% | [3]; at 3.7 µM 0% | [3]; at 11.0 µM 6% | [3]; at 33.0 µM 15% | [3]; at 100.0 µM 24% | [4]; at 1.2 µM 2% | [4]; at 3.7 µM 1% | [4]; at 11.0 µM 3% | [4]; at 33.0 µM 5% | [4]; at 100.0 µM 43% | [5]; at 1.2 µM -1% | [5]; at 3.7 µM -8% | [5]; [16] 12% | [5]; at 11.0 µM -3% | [5]; at 33.0 µM 28% | [5]; [17] -8% | [5]; at 50.0 µM 58.6% | [5]; at 100.0 µM 48% | [6]; at 1.2 µM 5% | [6]; at 3.7 µM 3%
